Inconclusive results are not listed. Activity calls are given as the source filed them. The call rests on the fitted dose curve; in most records, active means well fitted inhibition curve with a large enough effect; inconclusive means small, poorly fitted or top-dose-only effect; inactive means no such curve, though single readings can be large or run the other way.
System: Zika virus NS2B-NS3 protease (unlinked complex)
Test: Primary screen GU Rhodamine qHTS for Zika virus inhibitors: Unlinked NS2B-NS3 protease assay (AID 1347159); further: nearly all actives have a fitted effect of over 60% in size
Settings: Recombinant ZIKV NS2B-NS3 protease, Rhodamine110 substrate fluorescence; series mostly up to 107 µM; activity change, negative = inhibition: at the top concentration
In short: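 Enzyme 25 nM in Tris-HCl pH 8.0 + 0.01% Tween 20; compounds up to 114 microM, 15 min RT dark; + Rhod110 substrate 1.5 microM; read t0 and 15 min; delta fluorescence → % inhibition → 4-parameter Hill fit.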
On the % scale 0 is the no-effect control and ±100 the full control effect; potency means the concentration at half of the fitted maximal effect.

| Structure (SMILES) | activity change, negative = inhibition | Potency |
| --- | --- | --- |
| CC(C)n1cnc2c(Nc3cccc(Cl)c3)nc(NCCO)nc21 | 31.4% (inactive) | – |
| COc1cccc(NC[C@@H](O)Cn2c3ccc(Br)cc3c3cc(Br)ccc32)c1 | – | 44.7 µM (active) |
| C[C@@H](O[C@H]1OCCN(Cc2n[nH]nc2CN(C)C)[C@H]1c1ccc(F)cc1)c1cc(C(F)(F)F)cc(C(F)(F)F)c1 | 1.08% (inactive) | – |
| CCC(=O)Nc1cccc(Oc2nc(Nc3ccc(N4CCN(C)CC4)cc3OC)ncc2Cl)c1 | 47% (inactive) | – |
| O=C(Nc1cccc(C(F)(F)F)c1)c1ccccc1NCc1ccncc1 | 1.38% (inactive) | – |
| COc1cc2nc(-c3cc(F)ccc3O)nc(N[C@@H]3CNC[C@H]3C(C)(C)O)c2cc1OC | 199% (inactive) | – |
| C=C1C(=O)O[C@@H]2/C=C(/C)CC3C=C(C[C@H](OC(=O)/C(C)=C\C)[C@@H]12)C(=O)O3 (some centres not stated) | -19.5% (inactive) | – |
| CC1(C)SC2C(NC(=O)[C@H](NC(=O)N3CCNC3=O)c3ccccc3)C(=O)N2C1C(=O)O (some centres not stated) | 0% (inactive) | – |
| CC1(C)SC2C(NC(=O)[C@H](C(=O)O)c3ccsc3)C(=O)N2C1C(=O)O (some centres not stated) | -8.28% (inactive) | – |
| COc1ccc(-c2nc(-c3cc(C(F)(F)F)cc(C(F)(F)F)c3)n(Cc3ccc(C(N)=O)cc3)c2-c2ccc(OC)cc2)cc1 | -8.11% (inactive) | – |
| Fc1ccccc1CNCc1ccc(-c2ccnc3[nH]ccc23)cc1 | 79.4% (inactive) | – |
| CO[C@@H]1[C@@H](O[C@H]2O[C@@H](C)[C@H](O[C@@H]3C[C@](C)(O)[C@H](O)[C@@H](C)O3)[C@@H](N(C)C)[C@@H]2O)[C@@H](CC=O)C[C@@H](C)[C@@H](O[C@H]2CC[C@H](N(C)C)[C@H](C)O2)/C=C/C=C/C[C@@H](C)OC(=O)C[C@H]1O | -9.9% (inactive) | – |

Reference: PubChem BioAssay (NCATS)
